Pf Dd2 growth – inhibitors of Plasmodium falciparum Dd2 growth | P. falciparum Dd2 growth, SYBR Green, 72 h | 120,000 compounds, 4.3% hits | Potency, µM (top dose mostly 28.9 µM), inactives show at the highest dose activity, negative = inhibition, hits mostly inhibitors; active means well fitted inhibition curve with a large enough effect;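 further: plate controls were DMSO vehicle for no effect and reference drug for full effect; nearly all actives have a fitted effect of over 65% in size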
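Infected erythrocytes (Dd2, 0.3% parasitemia, 2.5% hematocrit final) are added to compound in RPMI-1640/Albumax II medium, grown 72 h at 37C in low oxygen, then lysed with saponin/Triton-X containing SYBR Green and read by fluorescence.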
* hit, by the source's call; i = inactive; [ ] = another dose, or the depositor's remark. This is one part of a sample in which hits are shown more often than they occur. Potency means the concentration at half of the fitted maximal effect.

SMILES	Pf Dd2 growth
O=C(C1CCCC1)N1CC2(CCN(CC3CCCCC3)C2)Cc2ccccc21 (stereo not drawn)	11µM*
Cc1cc(C)cc(N2C(=O)CSC23C(=O)N(CC(N)=O)c2ccccc23)c1 (stereo not drawn)	-13%
O=C(NCc1ccnc2[nH]ccc12)c1ccc2ccccc2n1	1%[44.1 µM]
CCC(C)NC(=O)C(NC(=O)c1ccc(F)cc1)C1CCN(C(=O)c2cccc(F)c2)CC1 (stereo not drawn)	i
Cc1cccc(-c2nc3c4ccccc4nc(NCc4ccc(Cl)cc4)n3n2)c1	-16%
Cc1ccc(C(=O)N2CCC(C(NC(=O)c3ccccc3C)C(=O)NCC(C)C)CC2)cc1 (stereo not drawn)	7.9µM*
Cc1ccccc1C(=O)N1CCc2nc(C3CC3)nc(-c3ccc(O)cc3)c2CC1	8.9µM*
O=C(NCCc1noc(-c2ccncc2)n1)c1ccccc1	-1%
COC(=O)CNC(=O)C1c2ccccc2C(=O)N(Cc2ccccc2)C12CCCC2 (stereo not drawn)	-4%
CN1C(=O)CC(C(=O)O)C12CCN(Cc1cn(C)nc1-c1ccccc1)CC2 (stereo not drawn)	-7%
CC(=O)N(C1CC1)C1CCOC2(CCN(C(=O)c3nccc4ccccc34)CC2)C1 (stereo not drawn)	-23%
COc1ccc(C(=O)N2CCCCCNC(=O)[C@@H]3CCCC[C@@H]32)c(OC)c1	-2%
COc1cccc(CC(=O)N[C@H](Cc2ccccc2)C(=O)N2CCOCCNC(=O)CC2)c1	-9%
Cc1ccc2oc(=O)c3cnn(CC(=O)N4CCN(c5ccccc5)CC4)c3c2c1	22%[5.79 µM]
CCCn1cc(-c2ccncc2)cc1C(=O)N1CCN(C)CC1	i
COc1ccc(-c2nc(N3CCOCC3)cc3c2CN(Cc2ccccc2)C3=O)cn1	-10%[44.1 µM]
Cc1ccc(-n2nc(C)c([C@H]3C=C[C@@H](O)C3)c2C)cc1Cl	i
CCOC(=O)c1ccc(NC(=O)C(CC)Sc2nncn3c2cc2oc(C)cc23)cc1 (stereo not drawn)	10µM*
CCN(CC)c1cc2c(cc1F)c(=O)c(S(=O)(=O)c1ccc(OC)cc1)cn2Cc1ccccc1	13µM*
O=C1N(C2CCCCC2)C[C@H]2CN(S(=O)(=O)c3ccc(F)cc3)CCN12	i
COC(=O)c1c(NC(=O)c2ccc(OC)cc2OC)sc2c1CCCCC2	33%
O=C(Cn1ccn2nc3c(c2c1=O)CCCC3)N1CCc2ccccc21	i
O=C([C@@H]1CNC[C@H](C(=O)N2CCN(c3nccs3)CC2)C1)N1CCCC1	-8%
CCc1ccccc1S(=O)(=O)N1C[C@@H](F)C[C@H]1C(=O)N1CCCCC1	i
O=C(Nc1ccc2c(c1)C(=O)N1CCC[C@H]1C(=O)N2)c1cc(-c2cccnc2)n[nH]1	-19%
SMILES	Pf Dd2 growth
COc1ccccc1C(=O)NC1CCN(c2ccc(C)cc2)C1=O (stereo not drawn)	-8%
COc1ccc(NC(=O)c2ccc3c(c2)N(Cc2cccc(Cl)c2)C(=O)c2ccccc2S3=O)cc1Cl (stereo not drawn)	3.2µM*
CN1C(=O)[C@@H]2C[C@@H](CN2Cc2ccc(F)cc2)Oc2ccccc21	-22%[44.1 µM]
CCOC(=O)C1=CN(CC(=O)Nc2cc(C)ccc2C)S(=O)(=O)N=C1C	32%
CC(C)C(=O)N1Cc2ccccc2CC2(CCCN(CC3CCCCC3)C2)C1 (stereo not drawn)	0.25µM*
CCN(CC1CCCN(CCc2cccc(OC)c2)C1)C(=O)c1cc(C)no1 (stereo not drawn)	10µM*
CCCC1c2nccn2CCCN1C(=O)Cc1c(C)noc1C (stereo not drawn)	19%
Cc1cccn2c(=O)c(C(=O)NCCc3ccc(Cl)cc3)cnc12	i
CN1CCOC[C@H]1c1ncc(-c2ccc(F)cc2F)[nH]1	i
O=C(C1CCCC1)N1CCC2(CC1)CC(Cc1ccccc1)=NO2	21%
CCOC(=O)c1ccc(N2C(=O)c3n[nH]c(-c4cccs4)c3C2c2ccc(Cl)cc2Cl)cc1 (stereo not drawn)	-4%
CN(C)C(=O)N1CCCn2nc(CNC(=O)c3sccc3N)cc2C1	-12%
CSCC[C@@H]1NC(=O)c2cc(NC(=O)Cc3ccc4c(c3)OCC4)ccc2NC1=O	-2%
O=C(Nc1cccc(-n2cccn2)c1)C1CCCN1C(=O)c1ccoc1 (stereo not drawn)	-11%
N#Cc1ccc(O[C@@H]2CCOC[C@H]2NC(=O)CCN2CCCC2=O)cc1	-6%
Cc1cncc(C(=O)N2CCOc3c(O)cc(-c4nc5ccccc5s4)cc3C2)c1	7.9µM*
NC(=O)C1CCN(C(=O)C[C@@H]2CCNC[C@@H]2Cc2cc(COc3ccccc3)on2)CC1	12%
COc1ccc(-c2cc(-c3cn[nH]c3)c3cncn3c2)cn1	-17%[44.1 µM]
CCc1nc2c(c(-c3ccc(Cl)cc3)n1)CCN(C(=O)c1ccccc1OC)CC2	i
COc1cc(CCC(=O)N(C)C2CCc3nn(CC4CC4)c(=O)n3CC2)on1 (stereo not drawn)	i
Cc1ccc(Nc2c(-c3ccccn3)nc3ccc(Br)cn23)cc1	-4%

Screens from PubChem BioAssay.
